In ChEMBL document CHEMBL3988442, “University of Dundee, Small-Polar-MMV Screening Library” (2021):
The campaign covered roughly 48,000 compounds. About 13,000 (27%) showed an effect of 50% or more. This is one part of the list.

System: Wolbachia pipientis
Assay: Anti-Wolbachia Cell-Based Screen
Assay type: functional
Parameters: scale not given: in the data most compounds retested in dose-response had high values
Details: 5 µM

| Compound | Percent Effect [%] |
| --- | --- |
| CCCn1cc(C(=O)NCCc2ccc3c(c2)OCO3)c(C)n1 | -4.07 |
| C[C@@H]1CN(Cc2nnc(-c3cccnc3)o2)CC[C@]1(C)O | -2.885 |
| COc1ccc(-c2cccc(-c3ccn(CCCN(C)C)n3)c2)nn1 | -20.49 |
| O=C(c1ccc2ncsc2c1)N1CCC(C(=O)O)(n2cccn2)CC1 | -48.02 |
| COc1ccc(S(=O)(=O)NCC(O)c2sccc2C)cc1C (stereo not drawn) | 4.303 |
| c1cc(-c2noc([C@@H]3CCCN3CC3CC3)n2)cc(N2CCCC2)n1 | 1.663 |
| CN(C)c1ccc(CCNC(=O)NCc2ccc(N(C)C)nc2)cc1 | 5.041 |
| c1cc2c(cc1CN(Cc1nc(C3CC3)no1)C1CCCC1)OCO2 | 88.61 |
| Cc1cccc(C(=O)N(C)C2CCN(c3ccccn3)CC2)c1C | 141.7 |
| CN1CCC(N2CCN(C(C(=O)O)c3cccc4c3OCC4)CC2)CC1 (stereo not drawn) | -2.868 |
| N#Cc1cccnc1NCc1cccnc1N1CCCCC1 | 16.56 |
| Cc1cccnc1NC(=O)C1CCN(C(=O)C(C)C)CC1 | -2.993 |
| Cc1ccc(-c2nc(CNS(=O)(=O)N(C)C)[nH]c2-c2ccccn2)cc1 | 19.45 |
| CC(=O)N1CCC2(CC1)CN(C(=O)[C@@H]1CSCN1)c1ccc(Cl)cc12.O=C(O)C(F)(F)F | 102.4 |
| Cn1cccc1C(=O)N1CC[C@@H]2[C@@H]1CC(=O)N2CC1CCOCC1 | -5.807 |
| Cc1cccc(OC2CCN(C(=O)Cn3ccc4ccccc43)CC2)n1 | 1.872 |
| CC(C)(C)S(=O)(=O)CCNC(=O)c1cnc(-c2ccccc2)nc1 | -10.41 |
| CN1CC2(CCCN(c3cc(N4CCCCC4)ncn3)C2)OC1=O (stereo not drawn) | -3.477 |
| Cc1cc(NC(=O)CCN2CCCC2Cn2cccn2)no1 (stereo not drawn) | 85.34 |
| c1csc(-c2noc(C3CCCOC3)n2)c1 (stereo not drawn) | -23.77 |
| Cc1ccc(CNC(=O)NCc2ccco2)s1 | 117.2 |

| Compound | Percent Effect [%] |
| --- | --- |
| CCOCC(=O)NC(C#N)c1cnn(-c2ccccc2)c1 (stereo not drawn) | 0.4784 |
| CC1CCN(S(=O)(=O)N2Cc3ccccc3C[C@H]2C(N)=O)CC1 | 91.1 |
| CCC1CCCN(C(=O)Cc2csc(-c3ncccn3)n2)C1 (stereo not drawn) | -10.41 |
| Cc1ccccc1S(=O)(=O)CCOC(C)C | -3.521 |
| CCc1cnc(NCc2nc(CSC)no2)nc1 | 19.97 |
| C=C(C)COc1ccccc1NC(=O)N1CCCCC1CO (stereo not drawn) | -1.415 |
| CCOCc1nc2c(c(NC(CC)c3ccnn3C)n1)CCNCC2 (stereo not drawn) | -1.595 |
| O=C(O)C(F)(F)F.c1cncc(N2CCC3(CCCN(c4ccncc4)C3)CC2)c1 | 92.43 |
| CCOCCN1CCN(Cc2nc(C)no2)CC1CC (stereo not drawn) | -13.77 |
| CS(=O)(=O)N1CC[C@H]2[C@H](C[C@@H](Cn3cncn3)N2CC2CC2)C1.O=C(O)C(F)(F)F | -10.6 |
| CCCOCCCNc1nccc(-c2cn(C)nc2C)n1 | -3.491 |
| O=C(C[C@@H]1COC[C@H]2CN(Cc3ccsc3)C[C@@H]12)N1CCCC1 | -43.11 |
| CC(C)CN1CCc2[nH]cnc2C12CCN(C(=O)c1cccnc1)CC2 | 1.531 |
| O=C1CC(c2ccc(C(=O)O)cc2)c2ncn(-c3cccc(F)c3)c2N1 (stereo not drawn) | 4.592 |
| Cn1ccc(-c2cc(C(=O)N3CCC(O)CC3)c3ccccn23)n1 | 101.1 |
| CNC(=O)Nc1cnc2cc(Cl)ccc2c1O | 96.42 |
| CCc1nc(CN2CCCN(Cc3cnn(C)c3)CC2)no1 | -7.215 |
| COc1cc(CN(C)C(=O)NCC(=O)NC(C)C)ccc1SC | -30.2 |
| Cn1cc(C(=O)N2CC[C@H](N3CCOCC3)[C@H](CCCO)C2)cn1 | -10.44 |
| Cn1c(=O)c2c(n3ncnc13)NC(=O)CC2c1cccc(Br)c1 (stereo not drawn) | 114.2 |
| CC(=O)N(C)Cc1ccccc1NCc1c(C)cccc1C | -18.14 |

| Compound | Percent Effect [%] |
| --- | --- |
| Cn1cc(CNC2CCOCC2)c(-c2cc3ccccc3o2)n1 | 2.257 |
| N#CCCNC(=O)CN1CC(n2cccn2)C1 | 139.2 |
| Cc1cnc2n(c1=O)CC(C(=O)Nc1cccc3cccnc13)CS2 (stereo not drawn) | 0.1912 |
| CCc1nnc(C2Cc3ccccc3CN2Cc2cc(C)on2)o1 (stereo not drawn) | 6.832 |
| COc1ccc(Cl)cc1CN(C)CC(=O)/N=c1\cc[nH]n1C(C)C1CC1 (stereo not drawn) | -13.95 |
| Cc1cc(N2CCC(c3nnc(CN(C)C)n3C3CC3)CC2)ccn1 | 1.365 |
| CC(C)N1CCC2(CCCN(C(=O)c3cncn3C)C2)CC1.O=C(O)C(F)(F)F | 0.429 |
| COCC(NC(=O)c1cc(NC(C)=O)ccc1Cl)c1ccnn1C (stereo not drawn) | -14.74 |
| CCn1cc(C(=O)NCC2(C(N)=O)CCOCC2)c2ccccc21 | -0.08495 |
| CCc1ccc(C(C)NC(=O)CCc2nc(-c3nnc[nH]3)no2)cc1 (stereo not drawn) | 0.9549 |
| Cc1nc(N2CCN(C)CC2)ncc1C(=O)N1CCC(O)(CO)CC1 | -3.993 |
| COc1ccsc1C(=O)Nc1cc(Br)c(=O)n(C)c1 | -2.156 |
| CCCC(C#N)NC(=O)c1sccc1CC (stereo not drawn) | 99.07 |
| CC(=O)N1CCCC1c1cc(N2CCN(CC3CC3)CC2)cc(C)n1 (stereo not drawn) | 101 |
| CCSc1nsc(NC(=O)COc2ccc3c(c2)OCO3)n1 | 106.2 |
| CC(C)n1ccnc1C1CCN(Cc2ccc(Cl)c(F)c2)CC1 | -2.763 |
| Cc1nc2c(c(NC(C)c3nnn[nH]3)n1)Cc1ccccc1OC2 (stereo not drawn) | 97.46 |
| COc1ccc(CC(=O)N(C)Cc2nnc3ccccn23)cc1 | 2.883 |
| O=C(CN(Cc1ccccc1)CC1CCOCC1)Nc1nccs1 | -5.546 |
| Cc1[nH]c2c(C)ccc(C)c2c1CC(=O)NCCCNc1cccnc1 | -12.73 |
| O=C(O)[C@@H]1CN(C(=O)c2ccc3[nH]nnc3c2)C[C@H]1c1ccccc1 | 101.1 |
